A selection: hits, their analogues and other compounds. The true share with any hit is near 2.7%.
CFTR F508del cor: CFTR F508del correction in bronchial cells; activity (quench increase), % at 7.58 µM; CFBE cells, YFP halide quenching; stimulated with forskolin plus potentiator P3; % fluorescence drop versus neutral controls; 350,000 compounds, 0.36% hits; AID 720511;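 active = mean added fluorescence quench of at least 8% versus neutral control, with both replicates also reaching 8%; inconclusive = only one of the mean or replicate conditions met; inactive = mean below 8% and not both replicates reaching 8%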;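 also: cells transiently co-express mutant CFTR-F508del with the halide-sensitive YFP; corrector assay measuring rescue of mutant channel to the surface after 24 h compound exposure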
PAX8 reporter: lowers PAX8-driven luciferase in RMG-I cells; RMG-I TPO-luciferase reporter, SteadyGlo, 24 h; inhibition, % at 12.6 µM; 360,000 compounds, 1.2% hits; AID 652154;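 active = mean replicate inhibition at least 60% with every replicate also reaching 60%; inconclusive = only one of the two criteria is met; inactive = mean below 60% and not all replicates reaching 60%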;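 also: luciferase light reporting Pax8 driven TPO promoter activity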
Env fusion inh: blocks HIV Env-driven cell-cell fusion; HeLa-JRFL Env/CEM21 cell fusion, luciferase; inhibition, % at 12.3 µM; 360,000 compounds, 1.1% hits; AID 651610;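 active = mean replicate inhibition score of at least 50 and every replicate individually at or above 50; inconclusive = only one of the two criteria met; inactive = mean below 50 and not all replicates reaching 50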
PGC1a acetyl inh: lowers PGC1a acetylation signal in U2OS cells; AID 651687; inhibition, % at 15.6 µM; AlphaScreen anti-acetyl-lysine; with virally co-expressed GCN5 acetyltransferase; 350,000 compounds, 0.17% hits;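 active = every replicate shows inhibition of at least 40%; inconclusive = mean inhibition at least 40% but some replicate below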
EWS-Fli inh: inhibitors of EWS/Fli oncoprotein transcriptional activity. A673 NR0B1-luciferase reporter, viability-normalised. 350,000 compounds, 0.67% hits. AID 651661. inhibition, % at 12.6 µM;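 active = mean inhibition of at least 50% after viability correction, with every replicate also passing that limit; inconclusive = mean reaches 50% but only one of two replicates passes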;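 also: firefly luciferase signal divided by Alamar Blue viability fluorescence both relative to DMSO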
GSIS activator: GLuc luminescence reporter in INS-1E cells, primary screen for activators of glucose-dependent secretion of insulin | 370,000 compounds, 0.61% hits | INS-1E GLuc reporter insulin secretion, 2-3 h | activation, % at 16.6 µM;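 active = lowest replicate activation of at least 40%, so every replicate reaches that level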
Of the large screens only hits and unclear results are named; the others gave an inactive call; ! = not active in a repeat; [ ] = dose if it differs, or a comment.

CCOC(=O)c1[nH]c2c(c1C)C(=O)CC(c1ccc(F)cc1)C2 (configuration not stated)	EWS-Fli inh 63
OC(COC(c1ccccc1)c1ccccc1)CN1CCOCC1 (configuration not stated)	none (no result: CFTR F508del cor, PGC1a acetyl inh)
COc1cccc(Nc2nc(C(N)CO)cs2)n1 (configuration not stated)	GSIS activator 41
Cc1ccc(S(=O)(=O)N2CCC(C(=O)Nc3nnc(-c4ccc(F)cc4)s3)CC2)cc1	none (no result: CFTR F508del cor, PGC1a acetyl inh, EWS-Fli inh)
COc1cccc(S(=O)(=O)NCC(=O)Nc2ccc(C(C)(C)C)cc2)c1	PAX8 reporter 88 (no result: Env fusion inh)
CCC(=O)N1[C@H](CN(CC)C(C)=O)[C@@H](c2ccc(-c3cccnc3)cc2)[C@@H]1CO	none (no result: Env fusion inh)
Cc1[nH]nc(C(F)(F)F)c1N=NN1CCOCC1	GSIS activator 148
CC(C)CN(C(=O)C1CCCCC1)C1CCS(=O)(=O)C1 (configuration not stated)	GSIS activator 41 (no result: PGC1a acetyl inh)
Cc1no[n+]([O-])c1COc1cccc(/C=N/Nc2nncn2N)c1	PGC1a acetyl inh 50 (no result: GSIS activator)
CCc1ccc(NC(=O)C2=CC(c3ccc(OC)c(OC)c3)=NS(=O)(=O)N2C)cc1	Env fusion inh 56
NC(=O)CSc1nnc(Cn2cnc3ccccc32)o1	none
O=C1CC(C(=O)N(CC2CCCO2)C(C(=O)NC2CCCCC2)c2ccncc2)CS1 (configuration not stated)	Env fusion inh 78 (no result: CFTR F508del cor, PAX8 reporter, EWS-Fli inh)
C[C@H](CO)N1C[C@H](C)[C@@H](CN(C)C(=O)Nc2ccc(F)cc2)Oc2ccc(NS(=O)(=O)c3cn(C)cn3)cc2CC1=O	none (no result: PAX8 reporter)
Cc1ccc(S(=O)(=O)N(C)C[C@H]2Oc3ccc(NS(=O)(=O)c4ccc(Cl)cc4)cc3C(=O)N([C@@H](C)CO)C[C@@H]2C)cc1	none (no result: PAX8 reporter)
CCCN(C)C[C@@H]1Oc2cc(C#CC3CCCCC3)ccc2S(=O)(=O)N([C@@H](C)CO)C[C@H]1C	none (no result: PAX8 reporter)
O=C(C1CC1)N1CC(=O)N2[C@H](C1)[C@@H](c1ccc(-c3ccccc3F)cc1)[C@@H]2CO	none (no result: Env fusion inh)
CCOC(=O)c1c(C)[nH]c(C(C)=NNC(=O)c2cccs2)c1C	GSIS activator 53.8 (no result: Env fusion inh)
Cc1ccc(-c2nc(NC(=O)CSc3nnc(C)s3)ns2)cc1	none (no result: PGC1a acetyl inh)
CCC(=O)Nc1ccc2c(c1)OC[C@H](C)N(C(=O)CC1CC1)C[C@H](C)[C@@H](OC)CN(C)C2=O	none (no result: PAX8 reporter, Env fusion inh)
CC(C)Oc1ccc(C(=O)Nc2nc3ccccc3[nH]2)cc1	PAX8 reporter 68, Env fusion inh 57, EWS-Fli inh 81 (no result: PGC1a acetyl inh)
O=C(Nc1ccc(-c2nc3ccccc3o2)cc1)c1cc(-n2cnnc2)ccc1Cl	Env fusion inh 58 (no result: CFTR F508del cor, PAX8 reporter, EWS-Fli inh, GSIS activator)
C[C@H](CO)N1C[C@H](C)[C@H](CN(C)Cc2ccncc2)OCCCC[C@H](C)Oc2ccc(NC(=O)Nc3ccc(C(F)(F)F)cc3)cc2C1=O	PAX8 reporter 71
Clc1cc(Br)ccc1OCCn1ccnc1	none (no result: CFTR F508del cor, EWS-Fli inh, GSIS activator)
C[C@H](CO)N1C[C@H](C)[C@@H](CN(C)C(=O)NC2CCCCC2)Oc2cc(C#Cc3cccc(F)c3)ccc2S1(=O)=O	none
C/C(=N\NC(=O)c1c[nH]c2ccccc12)c1ccccn1	none
O=C(N[C@@H]1CC[C@@H](CC(=O)N2CCCCC2)O[C@@H]1CO)c1cccc(F)c1	none
NC(=O)c1ccsc1NC(=O)CCS(=O)(=O)c1ccc(Cl)cc1	PAX8 reporter 65
O=C1O[C@@H](c2ccccc2)[C@@H](c2ccccc2)N2[C@@H](c3ccccc3OCCO)[C@]3(C(=O)Nc4ccc(C#CC5=CCCCC5)cc43)[C@@H](C(=O)N3CCCCCCC3)[C@H]12	none (no result: GSIS activator)
C[C@@H]1CN([C@@H](C)CO)C(=O)Cc2cc(NC(=O)NC3CCCCC3)ccc2O[C@@H]1CN(C)Cc1ccc(-c2ccccc2)cc1	PAX8 reporter 102
NC(=O)c1ccc(N2CCN(c3ccc(O)cc3)CC2)c([N+](=O)[O-])c1	Env fusion inh 65.5 (no result: CFTR F508del cor, PGC1a acetyl inh, EWS-Fli inh)
C[C@H](CO)N1C[C@H](C)[C@@H](CN(C)Cc2ccc(Oc3ccccc3)cc2)Oc2ccc(NC(=O)NC3CCCCC3)cc2CC1=O	none
NC(=O)c1sc2nc(-c3ccccc3)c3c(c2c1N)CCCC3	none
C[C@H](NC(=O)C[C@H]1CC[C@H](NC(=O)c2cccnc2)[C@@H](CO)O1)c1ccccc1	none
Cc1cc(C(=O)NC2CCCc3c2cnn3-c2ccc(C(C)(C)C)cc2)nn1C (configuration not stated)	Env fusion inh 82
O=C(/C=C/c1ccc(F)cc1)NNC(=O)CCN1CCN(Cc2ccccc2)CC1	PGC1a acetyl inh 52
COc1ccc(CC(=O)Nc2nccs2)cc1S(=O)(=O)N1CCOCC1	CFTR F508del cor 17 (no result: Env fusion inh, PGC1a acetyl inh)
Cc1ccc(Sc2c(CO)c(-c3ccccc3)nn2C)cc1	PAX8 reporter 66
C[C@H](O)C#Cc1cnc2c(c1)C(=O)N([C@H](C)CO)C[C@@H](C)[C@@H](CN(C)Cc1ccc(-c3ccccc3)cc1)O2	PAX8 reporter 65
Cc1ccc(/C=C2\SC(=S)N(CCCC(=O)Nc3cccnc3)C2=O)cc1	none (no result: CFTR F508del cor, PAX8 reporter, Env fusion inh, EWS-Fli inh, GSIS activator)
C[C@@H]1CN([C@H](C)CO)C(=O)Cc2cc(NS(=O)(=O)c3ccc(F)cc3)ccc2O[C@H]1CN(C)S(=O)(=O)c1cccs1	none
COc1ccc(NC(=O)NCCCN2CCN(c3ccccc3F)CC2)cc1	none
C[C@@H]1CN([C@@H](C)CO)C(=O)c2cc(NC(=O)Nc3cccc4ccccc34)ccc2O[C@@H](C)CCCCO[C@H]1CN(C)C(=O)c1ccccc1	Env fusion inh 61[16.7 µM]
COc1ccc(S(=O)(=O)N2CCN(C(=O)c3sccc3-c3ccccc3)CC2)cc1	none
C[C@@H]1CN([C@H](C)CO)C(=O)c2cc(NC(=O)Nc3ccc(C(F)(F)F)cc3)ccc2O[C@@H](C)CCCCO[C@H]1CN(C)S(=O)(=O)c1ccc(Cl)cc1	PAX8 reporter 88
COc1ccc(NC(=O)CSc2ccc3ccccc3c2)cc1S(=O)(=O)N1CCCCC1	Env fusion inh 56 (no result: CFTR F508del cor, PGC1a acetyl inh)
CN(c1ccccc1)S(=O)(=O)c1cccc(NC(=O)C2=NNC(=O)CC2)c1	Env fusion inh 64 (no result: PAX8 reporter)
CCOC(=O)N1CCC(n2c(SCC(=O)OCc3ccccc3)nc3ccsc3c2=O)CC1	Env fusion inh 97 (no result: CFTR F508del cor, PAX8 reporter, EWS-Fli inh)
CCN(CC)c1c(-c2ccccc2)c2cc(C)ccc2[nH]c1=O	Env fusion inh 68
COc1ccc(C2c3c(-c4ccccc4O)n[nH]c3C(=O)N2Cc2ccco2)cc1OC (configuration not stated)	none
